Inconclusive results are not listed. Calls of active or inactive are those of the source. Calls come from the whole dose curve; as a rule, active = well fitted inhibition curve with a large enough effect; inconclusive = small, poorly fitted or top-dose-only effect; inactive = flat fitted curve, though single readings scatter.
Tests used:
Assay in all cases: qHTS profiling for inhibitors of Plasmodium falciparum proliferation (AID 504749); note: nearly all actives have a fitted effect of over 60% in size
Conditions in all cases: P. falciparum in erythrocytes, SYBR Green DNA, 72 h; series mostly up to 28.7 µM
[1] = test system: CP315
In short: (§1)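 SYBR Green fluorescence (ex 485 nm, em 535 nm) reports parasite DNA after 72 h compound exposure of infected red cells at 0.3% parasitemia, 2.5% hematocrit; signal normalized to 0.29 uM artemisinin and vehicle wells.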

[2] = test system: DFO2036
In short: as §1

[3] = test system: DIV14
In short: as §1

[4] = test system: DIV17
In short: as §1

[5] = test system: DIV30
In short: as §1

[6] = test system: Dd2
In short: as §1

[7] = test system: ECU
In short: as §1

[8] = test system: FAB9
In short: as §1

[9] = test system: GB4
In short: as §1

[10] = test system: HB3
In short: as §1

[11] = test system: ICS
In short: as §1

[12] = test system: JCK
In short: as §1

[13] = test system: N140
In short: as §1

[14] = test system: P93_24
In short: as §1

[15] = test system: CP297
In short: as §1

[16] = test system: CP335
In short: as §1

[17] = test system: CP329
In short: as §1

[18] = test system: CP305
In short: as §1

[19] = test system: CP325
In short: as §1

Measured: Potency
Potency is the fitted concentration of half-maximal effect.

C[C@@H]1CN(CCCn2c3ccccc3c3ccccc32)C[C@H](C)N1
inactive: [1] | [8] | [10] | [12]
active: [2] 14.1 µM | [3] 2.39 µM | [4] 4.78 µM | [5] 9.53 µM | [6] 6.31 µM | [7] 10 µM | [9] 13.5 µM | [11] 5.01 µM | [13] 12.6 µM | [14] 5.01 µM

CCOC(=O)c1cccc(N)c1
active: [15] 15.1 µM | [5] 12 µM
not listed: [1] | [3] | [4] | [9] | [17] | [18] | [19]
inactive: all other assays above

CCCCCCCCCCOCC(O)CN (stereo not drawn)
inactive: [1] | [17] | [2] | [8] | [10] | [12]
active: [3] 10.7 µM | [6] 12.6 µM | [9] 9.53 µM | [11] 11.2 µM

CC(C)COC(=O)c1ccc(N)cc1
not listed: [3] | [12] | [17] | [19]
inactive: all other assays above

COc1ccc(CN2CCN(C(c3ccc(F)cc3)c3ccc(F)cc3)CC2)c(OC)c1OC
active: [19] 16.9 µM | [16] 6.01 µM | [3] 12 µM | [4] 12 µM | [5] 16.9 µM | [6] 7.94 µM | [7] 12.6 µM | [9] 9.53 µM | [10] 11.2 µM | [11] 2.24 µM | [13] 8.91 µM | [14] 7.94 µM

NC(CS)C(=O)O (stereo not drawn)
active: [2] 12.6 µM | [3] 6.75 µM | [4] 9.53 µM | [5] 16.9 µM | [10] 8.91 µM | [11] 2 µM | [13] 11.2 µM | [14] 10 µM
inactive: [1] | [17]

CNCCC=C1c2ccccc2CCc2ccccc21
inactive: [1] | [8] | [10]
active: [3] 2.13 µM | [4] 3.79 µM | [6] 8.91 µM | [9] 8.49 µM | [11] 11.2 µM | [13] 7.08 µM

CN1CCN(CCCN2c3ccccc3Sc3ccc(S(=O)(=O)N(C)C)cc32)CC1
active: [3] 4.55 µM | [5] 7.21 µM | [6] 3.55 µM | [7] 4.47 µM | [11] 1.41 µM | [14] 3.16 µM
inactive: [1] | [17]

O=C(N/N=C/c1ccccc1O)c1ccncc1
inactive: [15] | [8] | [12]
active: [16] 6.01 µM | [2] 7.94 µM | [6] 11.2 µM | [11] 3.55 µM | [14] 10 µM

O=C(CCCN1CCC(O)(c2ccc(Br)cc2)CC1)c1ccc(F)cc1
inactive: [15] | [2] | [7] | [8]
active: [3] 5.73 µM | [4] 6.42 µM | [6] 3.55 µM | [9] 5.73 µM | [11] 3.55 µM

CN(C)CCOc1ccccc1Cc1ccccc1
inactive: [1] | [5] | [8] | [10]
active: [15] 4.26 µM | [2] 6.31 µM | [3] 8.49 µM | [4] 10.7 µM | [6] 5.01 µM | [13] 4.47 µM

CCOc1ccc(Cc2nccc3cc(OCC)c(OCC)cc23)cc1OCC
active: [12] 10 µM
not listed: [5] | [9] | [10] | [16] | [17]
inactive: all other assays above

C=C(CC)C(=O)c1ccc(OCC(=O)O)c(Cl)c1Cl
inactive: [15] | [19]
active: [6] 11.2 µM | [11] 10 µM

O=c1c(-c2ccccc2)c1-c1ccccc1
active: [4] 10.7 µM | [6] 10 µM | [9] 10.7 µM | [10] 11.2 µM | [11] 4.47 µM | [13] 11.2 µM

c1ccc(CNCCNCc2ccccc2)cc1
active: [15] 12 µM | [3] 3.79 µM | [4] 6.01 µM | [6] 11.2 µM | [7] 11.2 µM
inactive: [1] | [17] | [8] | [10] | [12]

Oc1c(I)cc(I)c2cccnc12
inactive: [3] | [7] | [8] | [12]

CC(C)=CCC1C(=O)N(c2ccccc2)N(c2ccccc2)C1=O
inactive: [1] | [8] | [12] | [14]

CN1CCN(C(c2ccccc2)c2ccccc2)CC1
inactive: [15] | [18] | [1] | [2] | [5] | [7] | [8] | [10] | [11] | [12]

CC(C)(Oc1ccc(Cl)cc1)C(=O)O
not listed: [16] | [18]
inactive: all other assays above

Clc1ccc2c(c1)CCc1cccnc1C2=C1CCNCC1
inactive: [2] | [8] | [10] | [12]
active: [3] 7.57 µM | [4] 9.53 µM | [5] 16.9 µM | [6] 4.47 µM | [11] 11.2 µM

c1ccc(-c2ccc(C(c3ccccc3)n3ccnc3)cc2)cc1 (stereo not drawn)
active: [15] 6.75 µM | [1] 16.9 µM | [3] 9.53 µM | [4] 10.7 µM | [5] 12 µM | [6] 7.94 µM | [7] 3.55 µM | [9] 8.49 µM | [10] 10 µM | [11] 2.24 µM | [13] 7.08 µM | [14] 3.16 µM

CC(C)N=C(N)/N=C(\N)Nc1ccc(Cl)cc1
inactive: [3]
active: [6] 3.55 µM

CC(O)(P(=O)(O)O)P(=O)(O)O
not listed: [3] | [4] | [9] | [15] | [18] | [19]
inactive: all other assays above

CCCCc1nc(Cl)c(CO)n1Cc1ccc(-c2ccccc2-c2nn[nH]n2)cc1
active: [3] 8.49 µM | [11] 7.94 µM | [13] 12.6 µM
inactive: [15] | [8] | [12]

OC(CCN1CCCCC1)(c1ccccc1)c1ccccc1
active: [15] 6.01 µM | [3] 4.26 µM | [4] 6.75 µM | [6] 10 µM | [9] 6.75 µM | [11] 12.6 µM
inactive: [7] | [8] | [10]

O=C1OCCN1/N=C/c1ccc([N+](=O)[O-])o1
active: [6] 11.2 µM | [11] 7.94 µM | [14] 11.2 µM
inactive: [15] | [1] | [19] | [17]

CN(C)C(=S)SC(=S)N(C)C
active: [18] 15.1 µM | [19] 15.1 µM | [16] 8.49 µM | [2] 10 µM | [3] 13.5 µM | [5] 12 µM | [6] 7.08 µM | [7] 1.12 µM | [9] 13.5 µM | [10] 5.01 µM | [11] 5.01 µM | [13] 11.2 µM | [14] 8.91 µM

CCCCCCCCCCCCCCCC[N+](C)(C)CCN(Cc1ccc(OC)cc1)c1ncccn1
active: [3] 7.21 µM | [7] 1.12 µM
inactive: [15] | [18] | [1] | [17] | [5] | [8] | [10] | [12]

CC(C)NC[C@@H](O)COc1cccc2ccccc12
inactive: [15] | [1] | [19] | [8]
active: [3] 13.5 µM | [4] 9.53 µM | [6] 12.6 µM | [9] 12 µM | [11] 7.08 µM | [13] 12.6 µM

C[C@@H]1C[C@H]2[C@@H]3CCC4=CC(=O)C=C[C@]4(C)[C@@]3(F)[C@@H](O)C[C@]2(C)[C@H]1C(=O)CO
inactive: [18] | [1] | [19] | [17] | [16] | [2] | [6] | [7] | [8] | [12]
active: [3] 13.5 µM

CO/N=C1\CN(c2nc3c(cc2F)c(=O)c(C(=O)O)cn3C2CC2)CC1CN (stereo not drawn)
active: [16] 6.75 µM | [6] 10 µM | [9] 9.53 µM | [10] 11.2 µM | [11] 5.62 µM | [14] 8.91 µM

CCN(CCCc1ccccc1)CCCc1ccccc1
active: [6] 3.16 µM
inactive: [18] | [1] | [17] | [2] | [7] | [8] | [10] | [12]

CCCOC(C(=O)OC1CCN(C)CC1)(c1ccccc1)c1ccccc1
active: [3] 7.57 µM | [4] 7.57 µM | [6] 12.6 µM | [7] 10 µM | [11] 7.94 µM
inactive: [15] | [1] | [17] | [2] | [8]
